We go through 48 compounds from PubChem BioAssay AID1529 (NMMLSC, 2009).

Where “and” joins values, the source holds several entries; their conditions need not be identical. Equal entries are not always repeated. In all, about 290,000 compounds went through this assay and about 4,200 (1.4%) were called active.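 How the source made its calls: active means binding response more than 3 SD above or below the average of its plate-row segment, actives on both sides; inconclusive means wells at one plate position flagged as instrument error; inactive means the rest.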 Many of the other results were omitted from the sample, so actives are more common in it than they were. Some compounds were tested as several samples or in several runs, with calls that do not always agree.

For the experiment, the target named is Mitogen-activated protein kinase kinase kinase 3 (Homo sapiens) (UniProt Q99759). Nature of the experiment: compounds raising or lowering MEK5 association with MEKK3 PB1 – biochemical, wildtype MEKK3, multiplex bead flow cytometry, Alexa488-MEK5, primary screen (AID 1529).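 Further: Alexa488 bead fluorescence after subtracting the streptavidin-only scavenger bead signal.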 To be noted: bead-based flow cytometry, Alexa488-MEK5 binding to MEKK3; at 10 µM; actives lie on both sides; 0 = blocked by unlabeled MEK5, 100 = vehicle. A general note: In flow cytometry, cells or beads pass a laser one at a time.
Mitogen-activated protein kinase kinase kinase 3 (Homo sapiens), sequence (Q99759 whole entry, looked up): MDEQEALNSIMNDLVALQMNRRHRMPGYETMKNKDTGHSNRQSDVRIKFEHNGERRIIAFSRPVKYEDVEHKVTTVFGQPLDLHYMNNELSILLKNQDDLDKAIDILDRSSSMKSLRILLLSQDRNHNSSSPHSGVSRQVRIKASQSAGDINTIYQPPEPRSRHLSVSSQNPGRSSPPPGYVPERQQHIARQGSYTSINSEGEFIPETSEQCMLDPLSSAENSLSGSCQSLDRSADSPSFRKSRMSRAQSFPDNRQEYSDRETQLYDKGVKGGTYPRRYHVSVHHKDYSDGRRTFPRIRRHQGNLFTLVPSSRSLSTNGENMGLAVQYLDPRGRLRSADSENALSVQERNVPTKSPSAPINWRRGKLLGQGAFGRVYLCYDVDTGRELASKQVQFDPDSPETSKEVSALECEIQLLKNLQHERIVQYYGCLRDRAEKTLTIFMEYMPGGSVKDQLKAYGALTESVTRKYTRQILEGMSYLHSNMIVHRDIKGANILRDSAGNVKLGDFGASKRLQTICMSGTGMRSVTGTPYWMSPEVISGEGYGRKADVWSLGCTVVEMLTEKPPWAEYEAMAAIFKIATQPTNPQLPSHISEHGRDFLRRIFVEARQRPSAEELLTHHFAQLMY
As to `COc1ccc(C(=O)CSc2nnc(COc3ccccc3)n2Cc2ccco2)cc1`, the binding response (% of control) was 102% (inactive).

Regarding `CCCn1c(C)cc(/C=C(\C#N)C(=O)OCC(=O)Nc2cc(OC)c(OC)c(OC)c2)c1C`, the binding response (% of control) was 101% (inactive).

For `CCOC(=O)c1sc2nc(C)nc(SCC(N)=O)c2c1C`, the binding response (% of control) was 132% (active).

As for `CCN1/C(=C\c2ccc3ccccc3[n+]2CC)Sc2cc(C)ccc21`, the binding response (% of control) was 70% [inhibitor] (active).

As to `Cc1noc(C)c1S(=O)(=O)N(C)Cc1ccccc1`, the binding response (% of control) is 3% [inhibitor] (active).

Take `Cc1ccc(S(=O)(=O)N2CCC3(CC2)OCCO3)c(C)c1`: the binding response (% of control) is 101% (inactive).

Regarding `COc1ccc(CCNc2nc3ccc(C)cc3n3cnnc23)cc1OC`, the binding response (% of control) is 102% (inactive).

Turning to `CCOC(=O)c1sc2nc(C)[nH]c(=O)c2c1C`, the binding response (% of control) is 97% (inactive).

For `Cc1ccc(-n2nc(C)c(/C=N/NC(=O)c3cccs3)c2Cl)cc1`, the binding response (% of control) is 106% (inactive).

In the case of `COc1ccccc1Cc1nc(-c2ccc(C)cc2)no1`, the binding response (% of control) is 101% (inactive).

Turning to `COc1ccc(CC(=O)N2N=C(C)CC2(O)C(F)(F)F)cc1` (stereo not drawn), the binding response (% of control) was 129% (active).

In the case of `C=CCn1c(-c2sc(-c3ccccc3)nc2C)n[nH]c1=S`, the binding response (% of control) was 99% (inactive).

For the compound `CCOC(=O)CSc1nnc(NC(=O)C2CC(=O)N(c3ccc(F)cc3)C2)s1` (stereo not drawn), the binding response (% of control) is 102% (inactive).

Regarding `Cc1nc2ccc(S(=O)(=O)NC(C(=O)N3CCCCCC3)C(C)C)cc2s1` (stereo not drawn), the binding response (% of control) was 105% (inactive).

Turning to `CCn1cc(/C=C(\NC(=O)c2ccc(C)cc2)C(=O)NCCN2CCOCC2)c2ccccc21`, the binding response (% of control) was 102% (inactive).

For `Cc1cccc(NC(=O)Nc2ccc(OCc3ccccc3)cc2)n1`, the binding response (% of control) is 99% (inactive).

In the case of `O=c1cc(N2CCCCC2)c(-c2ccccc2)nn1Cc1cccc(F)c1`, the binding response (% of control) was 157% (active).

`CCCc1nn(C)c2c(=O)[nH]c(-c3cc(S(N)(=O)=O)ccc3OCC)nc12`: the binding response (% of control) is 103% (inactive).

In the case of `Cn1nccc1C(=O)NC1CCCc2c1cnn2-c1ccccc1F` (stereo not drawn), the binding response (% of control) was 101% (inactive).

For the compound `O=C(NC1CCCC1)C(c1ccco1)N(C(=O)c1csnn1)c1ccccc1` (stereo not drawn), the binding response (% of control) was 100% (inactive).

`COc1ccc(N2CCN(C(=O)CN3C(=O)COc4ccccc43)CC2)cc1`: the binding response (% of control) is 101% (inactive).

As for `Cc1nc2ccccc2nc(C)c1=NOCc1ccc(Cl)cc1Cl`, the binding response (% of control) was 98% (inactive).

On to `CC(C)(C)C(=O)Nc1ccc(-c2cn3cccnc3n2)cc1`, for which the binding response (% of control) is 107% (inactive).

Consider `COc1cc2c(cc1OC)C(C(=O)Nc1cc(C)c(OC)c(C)c1)CC(=O)N2` (stereo not drawn), for which the binding response (% of control) is 109% (inactive).

As to `COc1cccc(/C=N/NC(=O)c2[nH]nc3c2CCc2ccccc2-3)c1O`, the binding response (% of control) is 102% (inactive).

For the compound `CCOCCCN(C)C1CCN(C(=O)c2oc3ccccc3c2NC(=O)Cc2cccc([N+](=O)[O-])c2)CC1`, the binding response (% of control) is 99% (inactive).

Take `CCC(CC)COC(=O)C1=C(C)NC(=O)NC1c1ccc([N+](=O)[O-])cc1` (stereo not drawn): the binding response (% of control) was 105% (inactive).

Take `Cc1onc(-c2ccccc2Cl)c1C(=O)OCC(=O)c1ccccc1`: the binding response (% of control) is 1% [inhibitor] (active).

Consider `C/C(=N\NC(=O)c1ccccc1F)c1ccccn1`, for which the binding response (% of control) is 106% (inactive).

As for `O=C(O)CSCc1nc2ccccc2s1`, the binding response (% of control) was 96% (inactive).

In the case of `COc1ccc2nc(C)cc(Nc3cccc(C(=O)O)c3)c2c1`, the binding response (% of control) is 106% (inactive).

In the case of `CC(=O)N1CCN(CC(C)(C)NS(=O)(=O)c2ccc(C)cc2)CC1`, the binding response (% of control) was 102% (inactive).

As to `Cc1ccc(S(=O)(=O)NCC(C)NS(C)(=O)=O)cc1` (stereo not drawn), the binding response (% of control) is 97% (inactive).

Turning to `CCOc1ccccc1CNS(=O)(=O)c1cc(-c2cc(C)no2)ccc1C`, the binding response (% of control) was 96% (inactive).

Consider `C=CCn1c(P(C)(=O)O)nc2ccccc21`, for which the binding response (% of control) is 138% (active) and 103% (inactive).

As to `CC1CN(C(=S)Nc2cccc(F)c2)CC(C)O1` (stereo not drawn), the binding response (% of control) is 105% (inactive).

`Cc1cc(C)cc(NC(=O)NCc2ccccn2)c1`: the binding response (% of control) was 101% (inactive).

For the compound `O=C(O)CCCC(=O)Nc1ccc(Oc2cccc(C(F)(F)F)c2)nc1`, the binding response (% of control) was 131% (active).

Take `O=C(O)CCCN1C(=O)c2ccccc2Sc2ncccc21`: the binding response (% of control) was 107% (inactive).

Regarding `Fc1ccccc1COc1cccc2cccnc12`, the binding response (% of control) is 105% (inactive).

`COc1ccc(C(=O)C[n+]2ccc(C)cc2)cc1`: the binding response (% of control) is 134% (active).

As to `CCOC(=O)C1CCN(C(=O)CN2C(=O)c3cccnc3Oc3ccc(C)cc32)CC1`, the binding response (% of control) is 103% (inactive).

For `CC1CN(C(=O)c2cc(COc3c(F)cccc3F)on2)CCN1C` (stereo not drawn), the binding response (% of control) is 100% (inactive).

With `Cc1ccc(-c2nc3ccccc3[nH]2)cc1NC(=O)c1sc2ccccc2c1Cl`, the binding response (% of control) is 102% (inactive).

As to `CN(C)/C=C/c1c(C#N)c(=O)ncn1Cc1ccccc1`, the binding response (% of control) is 103% (inactive).

With `CC(=O)Nc1ccc(S(=O)(=O)N2CCC(C(=O)NC3CC3)CC2)cc1`, the binding response (% of control) is 104% (inactive).

For `CC(=O)O[C@H]1c2ccccc2-c2ccccc2[C@@H]1OC(C)=O`, the binding response (% of control) is 104% (inactive).

On to `Cc1ccccc1-n1c(C)cc(/C=C2\NC(=O)NC2=O)c1C`, for which the binding response (% of control) is 57% (inactive).
